The results in this text go back to PubChem BioAssay AID1210 (NMMLSC, 2008).

A word on the inhibition: it is how much of the control response was suppressed.

Molecules are shown by their SMILES. Values without a mark were called inactive. Activity calls are given as the source filed them.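 Rule for the calls: active = blocks over 70% of labeled estradiol binding at 10 µM, or over a set limit at 100 nM; inactive = the rest.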

The target of this assay is Estrogen receptor beta (Homo sapiens) (UniProt Q92731). Nature of the assay: ERbeta ligand binders by competition, primary screen, cell-based, Cos7 ERbeta-GFP, flow cytometry (AID 1210).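 Note: 0% = DMSO vehicle wells and 100% = complete loss of labeled estradiol signal.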 The following applies: fluorescent estrogen binding, at 10 µM, stronger effect = higher value. Background: Flow cytometry measures light scatter and fluorescence of single cells or particles in a stream.
Sequence of Estrogen receptor beta (Homo sapiens) (Q92731 whole entry, looked up): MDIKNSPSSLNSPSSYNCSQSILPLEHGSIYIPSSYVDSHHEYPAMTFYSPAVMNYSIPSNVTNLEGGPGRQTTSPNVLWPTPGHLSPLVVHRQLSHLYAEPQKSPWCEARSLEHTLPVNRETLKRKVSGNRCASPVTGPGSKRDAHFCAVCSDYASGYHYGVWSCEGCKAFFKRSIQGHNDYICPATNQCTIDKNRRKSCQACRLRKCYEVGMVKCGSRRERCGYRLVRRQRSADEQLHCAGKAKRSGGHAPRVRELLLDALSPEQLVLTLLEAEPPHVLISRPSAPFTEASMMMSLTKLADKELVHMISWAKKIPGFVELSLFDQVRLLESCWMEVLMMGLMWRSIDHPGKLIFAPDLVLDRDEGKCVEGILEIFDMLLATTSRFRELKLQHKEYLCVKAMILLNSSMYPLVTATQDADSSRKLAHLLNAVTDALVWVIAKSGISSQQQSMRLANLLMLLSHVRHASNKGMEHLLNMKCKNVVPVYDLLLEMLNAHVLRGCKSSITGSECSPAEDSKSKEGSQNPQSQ
Take `Cn1c(-c2ccc(N)cc2)nc2ccccc21`: the inhibition was 24%. Regarding `CCOc1ccccc1-n1nnnc1SCC(=O)NC(=O)NCc1ccco1`, the inhibition was 32%. `COc1cc([N+](=O)[O-])cc2c1NC(c1ccccc1Cl)C1CC=CC21` (stereo unspecified): the inhibition was 20%. The value for `Cc1cc([N+](=O)[O-])c2c(c1C)C1C=CCC1C(c1ccccn1)N2` (stereo unspecified) was 0%; that for `Cc1ccc2c(c1)[C@H]1OCC[C@H]1[C@@H](c1ccncc1)N2` was 24%.

As for `COc1ccccc1C1Nc2c(C(=O)O)cccc2C2C3CCC(C3)C12` (stereo unspecified), the inhibition is 21%. In the case of `O=c1oc2c(O)c(O)cc3c(=O)oc4c(O)c(O)cc1c4c23`, the inhibition is 13%. In the case of `CCOc1ccc(N=C2NC(=O)S/C2=C\c2ccc(OC)cc2)cc1`, the inhibition is 47%. On to `Cn1c(SCc2cc(=O)n3cc(Br)ccc3n2)nnc1C1COc2ccccc2O1` (stereo unspecified), for which the inhibition is 16%.

On to `CCCCCCc1cc2c3c(c(=O)oc2cc1OCC(N)=O)CCC3`, for which the inhibition was 12%. The value for `CCCNC(=O)c1ccc2c(c1)C1C3CCC(C3)C1C(c1ccccc1)N2` (stereo unspecified) was 54%; that for `CC(=O)Oc1ccc(C2Nc3c(C(=O)O)ccc([N+](=O)[O-])c3C3C=CCC32)cc1` (stereo unspecified) was 56%. For the compound `CC(=O)OC1CC2(C)C(=O)CCC2C2CCc3cc(O)ccc3C12` (stereo unspecified), the inhibition is 95% (active). The value for `CCCOc1cc2oc(=O)c3c(c2cc1CC)CCCC3` was 20%. The value for `COc1cc([N+](=O)[O-])cc2c1NC(c1ccc(Br)cc1)C1CC=CC21` (stereo unspecified) was 17%. The value for `O=C(O)c1ccc2c(c1)-c1nc3ccccc3n1C2=O` was 0%; that for `CCC1=NN2C(=N)/C(=C\c3ccc(SCc4ccco4)o3)C(=O)N=C2S1` was 35%. In the case of `Cc1cccc2cc(C(c3nnnn3C(C)(C)C)N(Cc3ccco3)CC3CCCO3)c(=O)[nH]c12` (stereo unspecified), the inhibition is 18%. The value for `O=C(Nc1ccc(O)cc1)C1CC=CCC1` (stereo unspecified) was 29%; that for `CCOC(=O)N1CCc2[nH]c3ccc(C)cc3c2C1` was 9%. For `CCOC(=O)Cc1csc(NC(=O)Cc2cccs2)n1`, the inhibition was 25%.
